Laboratory results reported in PubChem BioAssay (NCI).
The panel holds about 83,000 compounds, 20% with a hit somewhere; the sample as a whole holds those more often.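 Interpretation: 100, growth as untreated; towards 0, rising growth inhibition; 0, no net growth; 0 to -100, cell death. Compounds scoring below 10 were considered active.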 A number with no mark means an inactive call. Activity calls are given as the source filed them.

Key:
Assay in all cases: NCI-60 one-dose screen, 48 h (100 = growth as untreated, 0 = no growth, -100 = all killed)
Details in all cases: 10 µM unless noted
[1] = test system: NCI-H23 lung
[2] = test system: NCI-H226 lung
[3] = test system: NCI-H322M lung
[4] = test system: HOP-62 NSCLC
[5] = test system: NCI-H460 lung
[6] = test system: HOP-92 NSCLC
[7] = test system: NCI-H522 lung
[8] = test system: A549/ATCC NSCLC
[9] = test system: 786-0 renal
[10] = test system: COLO 205 colon

SMILES	growth [1]	growth [2]	growth [3]	growth [4]	growth [5]	growth [6]	growth [7]	growth [8]	growth [9]	growth [10]
O=C(CCCCN1CCOCC1)Nc1ccc(Cn2nnc3c2C(=O)c2nnn(Cc4ccc(NC(=O)CCCCN5CCOCC5)cc4)c2C3=O)cc1	-18% (active)	-52.2% (active)	-89.3% (active)	-59.1% (active)	-39.8% (active)	-40.3% (active)	-68.3% (active)	-68.3% (active)	-50.5% (active)	-78.8% (active)
Nc1cc2ccncc2c2ccccc12	67.7%	44%	61.7%	79.6%	58.2%	73.9%	98.4%	89.4%	78.1%	61.6%
COc1cc(OC)c(/C=C/S(=O)(=O)Cc2ccc(OC)c(N)n2)c(OC)c1	26.6%	59.6%	36.3%	11.6%	8.27% (active)	79.9%	-36.1% (active)	6.41% (active)	15.9%	-70.7% (active)
CCCCCCCCCCCCN1CCCC(C)C1 (stereo not given)	80.3%	85.3%	87.2%	89.1%	106%	73%	69.3%	91.4%	85.9%	82.2%
CCCCCCCCCCCCCCCCNCCC[C@@H](C)[C@H]1CC[C@H]2[C@@H]3[C@H](OCCCN)C[C@@H]4C[C@H](OCCCN)CC[C@]4(C)[C@H]3C[C@H](OCCCN)[C@]12C	-39.7% (active)	-1.42% (active)	-76.8% (active)	-49.5% (active)	-45.5% (active)	-33.2% (active)	-43.6% (active)	-58% (active)	-43.1% (active)	-40.8% (active)
CSc1nc(NCCCNc2ccnc3cc(Cl)ccc23)cc(-c2ccccc2)n1	67.6%	84.4%	85.5%	81.3%	70%	33.5%	73.5%	74.3%	72.9%	-76% (active)
CCN(C(=O)CN1CCN(c2cc3c(cc2F)c(=O)c(C(=O)O)cn3C2CC2)CC1)c1nc(-c2ccc(OC)cc2)cs1	66%	85.8%	38.8%	80.9%	-2.51% (active)	40%	49%	11.4%	102%	63.7%
O=C1O[C@H]([C@H](O)CO)C(O)=C1O	97.7%	103%	104%	107%	104%	109%	88.4%	104%	103%	107%
Fc1ccc(Cc2ccc(F)cc2)cc1	102%	99.9%	105%	106%	108%	100%	90%	103%	107%	108%
CCN(CC)CCC(=O)c1ccc(OC)c2ccccc12	90.8%	115%	90.9%	83.4%	99.8%	102%	12.6%	100%	98.7%	109%
Cc1nc2sc(C(=O)Nc3cccc4c3OCCO4)c(N)c2cc1C(C)O (stereo not given)	57.6%	50.2%	62.8%	-3.21% (active)	15.8%	49.6%	-29.3% (active)	49.9%	43.2%	5.86% (active)
COc1ccc(-n2c(C)nc3c(c(C)nn3-c3ccccc3)c2=O)cc1	18.4%	51.3%	49.9%	34.4%	3.74% (active)	27.6%	-14% (active)	16.3%	27.4%	-45.6% (active)
CC(=O)Oc1cc2cnc3c4cc(OC(C)=O)c(OC(C)=O)cc4ccc3c2cc1OC(C)=O	25.4%	36.4%	5.6% (active)	28.7%	9.99% (active)	18.6%	-28.8% (active)	25.5%	18.9%	78%
O=C1/C(=C\c2cn(C(=O)c3ccc(Cl)cc3)c3ccccc23)c2ccccc2N1c1c(Cl)cccc1Cl	97.2%	94.9%	112%	94.2%	111%	79.9%	90.9%	110%	90.7%	123%
Nc1nc2ccc(-c3nc4ccc5[nH]ncc5c4c4c3CCC4)cc2s1	24.2%	22.7%	25.8%	3.53% (active)	2.53% (active)	-4.3% (active)	-29.4% (active)	32.2%	25.6%	-2.69% (active)
NCCN1CCN(c2nccc(-c3ccc4ccccc4c3)n2)CC1	87.2%	81.9%	54.4%	74.9%	17.6%	27.7%	81.3%	52.3%	47.6%	-78.1% (active)
O=C(Nc1ccc(F)cc1)Nc1ccc(CCO)cc1	104%	107%	97.7%	116%	106%	103%	93.8%	91.4%	109%	132%
CCC(C)[C@@H]1NC(=O)[C@@H]2CCCN2C(=O)[C@H](Cc2ccccc2)NC(=O)[C@@H]2CCCN2C(=O)[C@H](Cc2ccccc2)NC(=O)[C@@H]2CCCN2C(=O)[C@H](Cc2ccccc2)NC1=O (stereo not given in full)	113%	109%	127%	103%	104%	95.3%	96.3%	101%	109%	108%
C[C@@H]1CC[C@@H]2[C@@H]1[C@H](OC(=O)/C=C/c1ccccc1)[C@]1(C3CCCCC3)C[C@@H](OC(=O)CO)[C@@]2(C)O1	81.9%	68.2%	92.9%	86%	68.3%	55.3%	65.9%	53.1%	73.2%	80.6%
CCOC(=O)c1cnc2cc(Cl)c(F)cc2c1Nc1cccc(NS(C)(=O)=O)c1	80.8%	96.4%	96.3%	95.9%	110%	67.6%	93%	112%	95.6%	124%
O=c1c2cccc3c(NC4CCCCC4)ccc(c32)c2nc3ccccc3n12	46%	72%	82.3%	90.6%	34.7%	48.4%	61.5%	66.5%	108%	75.6%
O=[N+]([O-])c1cccc(-c2nc3sccn3c2-c2ccnc(NCCCNS(=O)(=O)c3cccc(F)c3)n2)c1	-9.68% (active)	-5.67% (active)	45.2%	13.1%	16.3%	46.3%	-8.69% (active)	7.27% (active)	43.4%	-2.26% (active)
COc1ccc(-c2cc(NC(=O)Nc3ccc(O)cc3)no2)cc1	89.5%	84.2%	66.8%	88.5%	86.2%	94%	44.8%	67.6%	77.3%	105%
Cc1ccc(Nc2nc(N)nc(Nc3ccc4ccccc4c3)n2)cc1	69.2%	89.8%	52.4%	47%	14.6%	21.1%	6.88% (active)	30.9%	46.6%	18.7%
C=C1CC[C@@H]2[C@](C)(COC(C)=O)[C@H](OC(C)=O)CC[C@@]2(C)[C@@H]1CC(Nc1ccc(S(=O)(=O)Nc2ccc(Cl)nn2)cc1)C1=CCOC1=O (stereo not given in full)	58.2%	-10% (active)	57%	47.9%	14.5%	69.8%	-34.5% (active)	61.6%	58.8%	18%
O=C1Nc2ccccc2/C1=C/C(=N/c1nnc(-c2ccc(Cl)cc2)s1)c1ccccc1	29.1%	84.3%	77%	51.5%	63.7%	26.3%	-95.7% (active)	82.6%	-56.9% (active)	0.635% (active)
O=C(CCN1CCOCC1)Nc1ccc(Cn2nnc3c2C(=O)c2nnn(Cc4ccc(NC(=O)CCN5CCOCC5)cc4)c2C3=O)cc1	-20.9% (active)	86.5%	10%	70.9%	13.3%	-20% (active)	-28.9% (active)	84.8%	98.5%	-73.8% (active)
